# Shown are actives, neighbours in structure and some others; about 3.6% of the full set was active somewhere.
# Pf apPOL inh – Pf-apPOL DNA polymerase inhibition. Recombinant Pf-apPOL, molecular beacon fluorescence, 1.5 h. 210,000 compounds, 0.25% hits. inhibition, % at 10 µM
# mHTT CaM bind – disrupts binding of mutant huntingtin to calmodulin; P42858; AID 1671202; 190,000 compounds, 3.6% hits; inhibition, % at 15 µM; AlphaScreen His-mHTT/GST-CaM binding, luminescence;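 further: 0% = both proteins with DMSO and 100% = one protein alone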
# * = called active by the depositor; nt = no result shown; ! = not active in a repeat. No stated cut-off is given here; in the data, active means inhibition above about 50%; inactive means the rest.
SMILES,Pf apPOL inh,mHTT CaM bind
CCCC1c2cccn2CCN1C(=O)Nc1cccc(F)c1 (stereo not drawn),-13,26
COc1cc(C(CCN2CCN(c3ccccc3)CC2)c2c(OC)cc(OC)c3c(C)cc(=O)oc23)cc(OC)c1OC (stereo not drawn),-9,94*
N#Cc1cccc(NC(=O)O[C@H]2CCC23CCC(c2ccccc2)CC3)c1 (stereo partly drawn),-3,-28
Cc1nc2c(ccc3nc(NC(=O)c4ccc(Cl)s4)sc32)s1,5,-3
Cc1ccc(-c2nc3cc(NC(=O)c4cc([N+](=O)[O-])c(C)c([N+](=O)[O-])c4)ccc3o2)cc1,-4,2
CC1CCc2cc(F)ccc2N1S(=O)(=O)c1ccc([N+](=O)[O-])cc1 (stereo not drawn),-1,7
COCCNC(=O)CC1CCN(C(=O)c2[nH]c(C)cc2C)CC1,-10,7
Cc1ccc(Cl)cc1NC(=O)Cn1[nH]c2c(cnc3ccc(F)cc32)c1=O,-2,21
NCCSc1nc2ccccc2s1,7,10
Cc1ccccc1C(=O)Nc1cccn2nc(C3CC3)nc12,-24,17
CC1CCCC(Nc2ccc(N3C(=O)C4C5C=CC(C5)C4C3=O)cc2[N+](=O)[O-])C1C (stereo not drawn),-19,55*
NC(=O)c1cc2cc(Cl)ccc2oc1=Nc1ccccc1,0,12
CC(CCc1ccccc1)NC(=O)CC(C(=O)N1CCc2ccccc21)n1ccnc1 (stereo not drawn),-7,20
Cc1ccc(C(=O)N2CC3CC2CC3NC(=O)c2cccs2)cn1 (stereo not drawn),-5,-5
O=C(Nc1nc(-c2cc(Cl)ccc2Cl)cs1)c1ccc(N2C(=O)CCC2=O)cc1,0,-6
O=C(CSc1ncnc2sc(-c3ccccc3)cc12)N1CCCCC1,3,0
COc1ccc(NC(=O)Nc2cccc(C)n2)cc1,4,-6
O=C1NC(=O)C2C3C=CC(C3=C(c3ccccc3)c3ccccc3)C12 (stereo not drawn),-2,57*
O=C(NNS(=O)(=O)c1ccc(Cl)cc1)c1csc(CS(=O)(=O)Cc2ccco2)n1,4,nt
O=C(/C=C/c1ccccc1)NC(NC1CCCCC1)C(Cl)(Cl)Cl (stereo not drawn),112*,-4
Cc1c(CCOC(=O)C23CC4CC(CC(C)(C4)C2)C3)sc[n+]1CC(=O)c1ccccc1,-1,99*
CCN(CCC#N)c1ccc(N=Nc2ccc([N+](=O)[O-])cc2)cc1,0,53*
COc1cc(CN2CCCCCCC2)cc(OC)c1O,-4,72*
CC(=O)Nc1ccc(NC(=O)c2ccc(Cl)cc2Cl)cc1,-8,-9
CC1C(=O)N(Cc2cn(CC3CCCCC3)nn2)CCS(=O)(=O)N1Cc1ccc(-c2ccc(F)cc2)cc1 (stereo not drawn),5,58*
SMILES,Pf apPOL inh,mHTT CaM bind
CC(=O)NCCSc1c(-c2ccc(Br)cc2)[nH]c2ccccc12,4,8
COC(=O)CNC(=O)NCCC1CCN(C(=O)NC2CCCCC2)CC1,-4,-7
CC(C)(C)C(=O)N1CCC(CCOc2ccc(F)cc2)CC1,-5,-12
CC(C)CC1C(=O)N(Cc2cn(CCC3OCCO3)nn2)CCS(=O)(=O)N1Cc1ccc(-c2ccc(F)cc2)cc1 (stereo not drawn),-7,68*
Cc1cccc(N2C(=O)c3cccnc3C2CC(=O)N2CCOCC2)c1 (stereo not drawn),-1,-2
CC(=O)NCCc1csc(C2CCCN(C(=O)c3cc(C)cc(C)c3)C2)n1 (stereo not drawn),-5,19
O=[N+]([O-])c1ccccc1C1Oc2ccccc2C2CC(c3cccs3)=NN21 (stereo not drawn),-7,20
COc1ccc(CN2COc3ccc4c(c3C2)OC(=Cc2cccc(OC)c2OC)C4=O)cc1OC,-6,-3
Cc1cccc(C2=NN(c3ccc(Br)cc3)[C@@H](C(=O)N3CCOC3=O)[C@@H]2c2ccc([N+](=O)[O-])cc2)c1,-10,50*
Cc1cc(C)cc(C(=O)N2CCCN(Cc3nc4ccccc4o3)CC2)c1,3,34
COc1ccc(C2CC(C(F)(F)F)n3nc(C(=O)NCc4ccccc4)cc3N2)cc1 (stereo not drawn),-2,31
Cc1ccc(C23CC4CC(CC(C(=O)NN=Cc5ccco5)(C4)C2)C3)cc1,-1,20
CCCCCCCSc1nc2c(c(=O)[nH]c(=O)n2C)n1CCCCCCC,nt,-4
N#Cc1c(N)nc(SCC(=O)c2ccc(O)c(O)c2)c(C#N)c1-c1cccc(Cl)c1,4,85*
NC(=O)c1ccc(Oc2cccc(Oc3ccc(C(N)=O)cc3)c2)cc1,1,-1
Brc1c(CSc2nc3ccccc3s2)nc2sccn12,3,4
COc1ccc(NC(=O)c2ncn[nH]2)cc1,2,-1
C/C=C/C(=O)N1c2cc(C)c(C)cc2C(C)=CC1(C)C,0,-9
Cc1cccc2c1NC(=O)C2=Nc1ccc(Br)cc1,-1,4
COc1ccccc1CNC(=O)CSc1nc2nc(C)c(Cc3ccccc3)c(C)n2n1,-2,10
COc1ccc(N2C(N)=C(C#N)C(c3ccc(Br)cc3)C3=C2CCCC3=O)cc1 (stereo not drawn),-5,25
Cc1nnc2cc(N3CCN(Cc4ccc(C(F)(F)F)cc4)CC3)cnn12,4,67*
O=C(Nc1nc(-c2ccc(Cl)c(Cl)c2)cs1)c1c(F)cccc1F,-11,6
COc1ccc(Cl)cc1NC(=O)CSc1ccccc1,0,-34
O=C(Nc1ccc(Cl)cc1)c1cnn2c3c(cnc12)CCCCCC3,-2,14
SMILES,Pf apPOL inh,mHTT CaM bind
CC1=NN(C(=O)COc2cc(C)c(Cl)c(C)c2)C(O)(C(F)(F)F)C1 (stereo not drawn),-3,12
COc1ccc(C(=O)Nc2nc3n(n2)C(c2ccccc2)C=C(c2ccccc2)N3)cc1 (stereo not drawn),0,61*
O=C(Cc1ccc(Cl)cc1)Nc1ncc([N+](=O)[O-])s1,-6,98*
CCOC(=O)C1C(=O)C=C(c2ccc(C)cc2)CC1c1ccc(OC)c(OC)c1 (stereo not drawn),-3,4
CCN(CCCNC(=O)c1nn(-c2ccccc2OC)c(=O)c2ccccc12)c1cccc(C)c1,-1,62*
O=C(CCS(=O)(=O)Cc1ccccc1F)NCc1ccc(F)cc1Cl,-15,-5
CCOc1ccc(CN2CCc3nc(Nc4cccc(OC)c4)ncc3C2)cc1,-12,20
COc1cc(/C=C2/C(=O)N(c3ccc(Cl)c(Cl)c3)N=C2C)ccc1OCC(=O)O,-7,51*
Cc1nccn1Cc1noc(-c2ccccc2F)n1,-1,-9
CC1C(=O)N(Cc2cn(CC3CCCCC3)nn2)CCS(=O)(=O)N1Cc1ccc(-c2ccccc2)cc1 (stereo not drawn),0,73*
N#C/C(=C\c1ccc(-c2ccccc2[N+](=O)[O-])o1)c1nn(CCO)c(N)c1C#N,-6,72*
Cc1ccc(Cn2ccc(NC(=O)CCC(=O)O)n2)cc1,-4,-2
COc1ccc(CN2COc3ccc4c(c3C2)OC(=Cc2cccnc2)C4=O)cc1,-8,-2
CCCCC(=O)NC(c1ccccc1Cl)c1ccc2cccnc2c1O (stereo not drawn),-1,99*
O=C(c1nnn(-c2ccccc2F)c1-c1ccccn1)N1CC=C(c2ccccc2)CC1,-10,84*

# Bioassay records from PubChem BioAssay.
